Assay results as given in PubChem BioAssay (EPA / NIEHS).
Results filed as inconclusive are left out. The source made the active and inactive calls. How the source made its calls: active means hit-call score of the fitted dose curve at least 0.9, where 1 is the maximum; inconclusive means response in the unintended direction; inactive means score below 0.9.

target: Sodium channel protein type 1 subunit alpha (Rattus norvegicus) (UniProt P04774); experiment: NVS_IC_rNaCh_site2: NovaScreen (NVS) Ion Channel Assay for rat Sodium Channel, Site 2 (NaCh) (AID 2283322)
Protocol: NVS_IC_rNaCh_site2 is a biochemical, single-readout assay that uses extracted gene-proteins from Rat forebrain membranes in a tissue-based cell-free assay. Measurements were taken 1 hour after chemical dosing in a 48-well plate.NVS_IC_rNaCh_site2 is one of one assay component(s) measured or calculated from the NVS_IC_rNaCh_site2 assay. It is designed to make measurements of radioligand binding, a form of binding reporter, as detected with scintillation counting signals by Filter-based radiodetection technology.Data from the assay component NVS_IC_rNaCh_site2 was analyzed into 1 assay endpoint. This assay endpoint, NVS_IC_rNaCh_site2, was analyzed in the positive analysis fitting direction relative to DMSO as the negative control and baseline of activity. Using a type of binding reporter, loss-of-signal activity can be used to understand changes in the binding as they relate to the gene Scn1a. Furthermore, this assay endpoint can be referred to as a primary readout, because the performed assay has only produced 1 assay endpoint. To generalize the intended target to other relatable targets, this assay endpoint is annotated to the ion channel intended target family, where the subfamily is sodium channel.
Binding assays used specific radioligands (tritiated, iodinated) with non-radioactive competitive displacement ligands in agonist or antagonist protocols (as indicated) and various reference compounds and inhibitors to titrate specific binding to receptors and transporters. Most enzyme assays (CYPs, kinases, phosphatases, proteases, HDACs) used recombinant protein and specific substrates (fluorescence mostly, some colorimetric and radioactive) and inhibitors, followed by a biochemical separation of substrate and product. All assays for the biochemical HTS were initially run in duplicate at a single concentration (10 uM for CYP450 assays and 25 uM for all others). […] Each assay was run with positive and negative controls, and concurrent controls on every plate. The follow-up (secondary) screen tested active chemical-pairs in concentration series, as well as a few additional assays not tested in the primary screen, some selected negative inactives, and several cases re-run in the concentration series for confirmatory purposes.

Q: How did the AC50 turn out when COc1cc(-c2nc(NC(=O)c3cc4cc(C)cc(C)c4n3CC(=O)O)sc2CCC2CCCCC2)c(OC)cc1Cl was run?
A: The AC50 was 9.13 µM (active).

Q: With O=C(N[C@@H](Cc1ccccc1)[C@@H](O)C(=O)N1C[C@@H](O)[C@@H](O)C1)c1cc2cc(Cl)ccc2[nH]1 as the compound, how does the outcome read?
A: Its outcome is “inactive”.

Q: For Cc1c(C(=O)O)c(O)cc2c1C(=O)c1c(O)c([C@@H]3O[C@H](CO)[C@@H](O)[C@H](O)[C@H]3O)c(O)c(O)c1C2=O, which outcome is on record?
A: The outcome was “inactive”.

Q: With Oc1ccc2c(c1)OC[C@@H](N1CCC(O)(c3ccc(F)cc3)CC1)[C@H]2O as the compound, how does the outcome read?
A: Its outcome is “inactive”.

Q: How did the AC50 turn out when Cc1nc(-c2ccc3c(c2)CCN(CCC2CCC(NC(=O)/C=C/c4ccc(F)cc4)CC2)CC3)no1 (configuration not stated) was run?
A: Its AC50 is 0.265 µM (active).

Q: For CC(C)c1ccc(C(=O)N=C(N)N)cc1S(C)(=O)=O, which AC50 is on record?
A: The AC50 was 34 µM (active).

Q: COc1ccc(S(=O)(=O)N2C(=O)[C@@](c3ccccc3OC)(N3C[C@H](O)C[C@H]3C(=O)N(C)C)c3cc(Cl)ccc32)c(OC)c1 was tested. Which AC50 did it give?
A: The AC50 was 39.6 µM (active).

Q: Which AC50 does the source give for CCc1c(C(=O)NN2CCCCC2)nn(-c2ccc(Cl)cc2Cl)c1-c1ccc(Br)cc1 here?
A: The AC50 was 11.5 µM (active).

Q: How did the outcome turn out when CCCCC(CC)COC(=O)CC(C(=O)OCC(CC)CCCC)S(=O)(=O)O (configuration not stated) was run?
A: The outcome was “inactive”.

Q: CCOC(=O)CCC(=O)OCC was tested. Which outcome did it give?
A: Its outcome is “inactive”.

Q: Which AC50 does the source give for CN1CCN(Cc2cc(-c3ccc4[nH]c(=O)oc4c3)co2)[C@@H](c2ccc(F)cc2)C1 here?
A: The AC50 was 7.72 µM (active).

Q: NC(=O)Cn1c(=O)cc(CCN2CCN(c3nccc4sccc34)CC2)c2ccc(F)cc21 was tested. Which outcome did it give?
A: The outcome was “inactive”.
